# Measurements published in PubChem BioAssay (NCI).
# This is part of a sample that, as a whole, favours compounds with a hit. Of some 83,000 tested, about 20% had one in any assay.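 Assay: single dose, 48 h. Readout: percent growth (0 = no net growth; negative = cell death). Active: <10.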 Values without a mark were called inactive. Calls of active or inactive are those of the source.
# Tests used:
# Test in all cases: NCI-60 one-dose screen, 48 h (100 = growth as untreated, 0 = no growth, -100 = all killed)
# Conditions in all cases: 10 µM
# NCI-H23 lung = test system: NCI-H23 lung
# NCI-H226 lung = test system: NCI-H226 lung
# NCI-H322M lung = test system: NCI-H322M lung
# HOP-62 NSCLC = test system: HOP-62 NSCLC
# NCI-H460 lung = test system: NCI-H460 lung
# HOP-92 NSCLC = test system: HOP-92 NSCLC
# A549/ATCC NSCLC = test system: A549/ATCC NSCLC
# 786-0 renal = test system: 786-0 renal
# COLO 205 colon = test system: COLO 205 colon
# NCI-H522 lung = test system: NCI-H522 lung
Compound,growth (NCI-H23 lung),growth (NCI-H226 lung),growth (NCI-H322M lung),growth (HOP-62 NSCLC),growth (NCI-H460 lung),growth (HOP-92 NSCLC),growth (A549/ATCC NSCLC) [%],growth (786-0 renal),growth (COLO 205 colon),growth (NCI-H522 lung)
Nc1ccc(NC(=O)c2cccc(N)c2)cc1,96.7%,99.1%,95.2%,86.5%,101%,81.1%,47.6,101%,114%,
COc1cccc(COC(=O)Nc2ccccc2)c1OC,110%,96.6%,101%,100%,103%,109%,94.5,98.9%,114%,
O=C1OC(c2ccc(F)cc2)CC1CN1CCOCC1 (stereo not given),98.8%,107%,102%,101%,108%,94.5%,100,105%,93.1%,
CCCCCC(C)(CC(=O)O)CC(=O)O,115%,97%,113%,101%,108%,119%,101,107%,116%,
S=C1NCc2cncnc2N1,109%,101%,114%,93.5%,106%,95.6%,98.2,106%,111%,
CC1(C)Nc2cccc3c(N=Nc4ccc(N=Nc5ccccc5)c5ccccc45)ccc(c23)N1,85.1%,94%,91.4%,93.1%,92.1%,82.6%,99.3,122%,89.2%,
CN1C(=O)CN2CCc3ccccc3C2c2cc(Cl)ccc21 (stereo not given),87.1%,60.8%,93.4%,79.8%,97.5%,77.2%,,97.4%,110%,75.7%
CCOC(=O)Nc1nn[nH]n1,102%,107%,129%,113%,99.9%,97.3%,103,105%,107%,
CCCCOC(OCCCC)c1ccccc1,95%,107%,104%,117%,109%,101%,91.4,105%,112%,
COc1cc(C(=O)N/N=C/c2cccc([N+](=O)[O-])c2)cc(OC)c1OC,61.7%,77.8%,87.2%,77.1%,18.5%,70.7%,,78.2%,30.2%,19.6%
C[N+](C)(C)C(=O)c1ccccc1,99.5%,102%,118%,101%,119%,102%,101,109%,109%,
O=[N+]([O-])c1ccccc1S(=O)c1ccccc1[N+](=O)[O-],95.9%,111%,95.5%,108%,105%,76.2%,101,111%,106%,
CN(C)CCN(C)CC(C)(C)C(=O)/C=C/c1ccc(Cl)cc1,5.94% (active),-3.14% (active),5.34% (active),3.79% (active),-14.9% (active),-24.9% (active),,-22.5% (active),-86.5% (active),-62.6% (active)
CN(c1ccccc1)c1ncnc2c1ncn2C,101%,107%,115%,103%,101%,105%,87.3,106%,105%,
CCOC(=O)C(CCC(C)C)C(=O)OCC,103%,98.2%,112%,105%,106%,93.6%,102,113%,110%,
CC(=O)C1CCCCC1,103%,89.9%,105%,96%,102%,77.5%,97.2,98.8%,101%,
O=c1[nH]c(O)c(/C=C2/C=Nc3ccccc32)[nH]1,101%,92.1%,107%,99.4%,99.3%,84.5%,91.3,107%,101%,
COc1ccccc1N1CCN(C(=S)Nc2ccccc2)CC1,92.8%,99.4%,93.2%,89.7%,102%,80.9%,99.7,96.3%,97.4%,
OC(c1ccccn1)C(O)c1ccccn1 (stereo not given),97.5%,110%,96.8%,104%,114%,98.9%,95.3,99.5%,105%,
O=S(=O)(O)c1ccc(Cl)c(Cl)c1,101%,111%,127%,102%,110%,94.3%,95.5,98.5%,117%,
COc1ccc(C(O)c2ccccc2)cc1 (stereo not given),97.6%,94%,93.7%,90.6%,98.7%,93.4%,,100%,106%,94.8%
O=C1C[C@H](c2ccccc2)[C@H](c2ccccc2)C1,102%,97.6%,99.7%,98.5%,112%,70.9%,,101%,113%,79%
O=[N+]([O-])c1ccc(CO)cc1,104%,98.4%,98.9%,90.8%,98.7%,110%,,94.4%,109%,104%
C[C@]12CC[C@@H]3c4ccc(OCC(=O)O)cc4CC[C@H]3[C@@H]1CCC2=O,94.2%,95.7%,98%,75%,101%,92.1%,93.3,102%,105%,
Brc1cnc2ccccc2c1,103%,105%,106%,100%,109%,95.1%,104,109%,100%,
O=c1cc(-c2ccccc2)[nH]c2c1CCCC2,32.1%,54.3%,50.8%,28.8%,7.59% (active),46.7%,,36.4%,-10.1% (active),13.6%
Cc1ccc(O)c(C(=O)c2ccccc2)c1,98.4%,104%,138%,114%,113%,93.8%,95.9,111%,113%,
COc1ccc(/C(C#N)=C2C=C/C(=N/O)c3ccccc3\2)cc1,27.7%,36%,48.5%,35.3%,3.48% (active),13.3%,11.8,16.8%,-73% (active),
Cc1cc(=O)cc(C)n1-c1ccccc1,96.5%,96.3%,106%,99.6%,107%,90.6%,,90%,106%,102%
CCOC(=O)C1=C(Nc2ccc(Br)cc2)C(=O)N(CC)C1,98.8%,86.3%,95.6%,85.9%,107%,48.3%,98.8,91.4%,108%,
